# Source: the supplement of paper PMC6897291
# Counter-ions that a name gives are not always drawn.
# Experiments:
# U-2932 [1] = test: growth inhibition by drug alone (1 - RLU/untreated control) (fraction); higher = stronger inhibition; details: 177Lu-lilotomab satetraxetan 0 ug/ml
# Outline: (§1)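 Growth inhibition was calculated from RealTime-Glo RLU against untreated no-drug wells. Values equal 1 − RLU/mean of 48 untreated no-drug wells per plate, read daily from day 3 after 1 h at 37°C. RIVA and U-2932 cells, with or without 18 h pretreatment by a radiolabelled anti-CD37 antibody conjugate (~600 MBq/mg; 0.5 µg/ml RIVA, 1 µg/ml U-2932), were washed and plated at 3,000 cells/well on compound-printed plates at 10/100 nM (RIVA) or 10/1,000 nM (U-2932).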
# RIVA [2] = test: as above; details: 177Lu-lilotomab satetraxetan 0 ug/ml
# Outline: as §1
# U-2932 [3] = test: growth inhibition by drug plus 177Lu-lilotomab satetraxetan (1 - RLU/untreated control) (fraction); higher = stronger inhibition; details: 177Lu-lilotomab satetraxetan 1 ug/ml
# Outline: as §1
# RIVA [4] = test: as above; details: 177Lu-lilotomab satetraxetan 0.5 ug/ml
# Outline: as §1
SMILES,"growth inhibition by drug alone (U-2932 [1]; 10 nM, time (day): 3)","growth inhibition by drug alone (U-2932 [1]; 10 nM, time (day): 4)","growth inhibition by drug alone (U-2932 [1]; 10 nM, time (day): 5)","growth inhibition by drug alone (U-2932 [1]; 10 nM, time (day): 6)","growth inhibition by drug alone (U-2932 [1]; 1000 nM, time (day): 3)","growth inhibition by drug alone (U-2932 [1]; 1000 nM, time (day): 4)","growth inhibition by drug alone (U-2932 [1]; 1000 nM, time (day): 5)","growth inhibition by drug alone (U-2932 [1]; 1000 nM, time (day): 6)","growth inhibition by drug alone (RIVA [2]; 10 nM, time (day): 3)","growth inhibition by drug alone (RIVA [2]; 10 nM, time (day): 4)","growth inhibition by drug alone (RIVA [2]; 10 nM, time (day): 5)","growth inhibition by drug alone (RIVA [2]; 10 nM, time (day): 6)","growth inhibition by drug alone (RIVA [2]; 100 nM, time (day): 3)","growth inhibition by drug alone (RIVA [2]; 100 nM, time (day): 4)","growth inhibition by drug alone (RIVA [2]; 100 nM, time (day): 5)","growth inhibition by drug alone (RIVA [2]; 100 nM, time (day): 6)","growth inhibition by drug plus 177Lu-lilotomab satetraxetan (U-2932 [3]; 10 nM, time (day): 3)","growth inhibition by drug plus 177Lu-lilotomab satetraxetan (U-2932 [3]; 10 nM, time (day): 4)","growth inhibition by drug plus 177Lu-lilotomab satetraxetan (U-2932 [3]; 10 nM, time (day): 5)","growth inhibition by drug plus 177Lu-lilotomab satetraxetan (U-2932 [3]; 10 nM, time (day): 6)","growth inhibition by drug plus 177Lu-lilotomab satetraxetan (U-2932 [3]; 1000 nM, time (day): 3)","growth inhibition by drug plus 177Lu-lilotomab satetraxetan (U-2932 [3]; 1000 nM, time (day): 4)","growth inhibition by drug plus 177Lu-lilotomab satetraxetan (U-2932 [3]; 1000 nM, time (day): 5)","growth inhibition by drug plus 177Lu-lilotomab satetraxetan (U-2932 [3]; 1000 nM, time (day): 6)","growth inhibition by drug plus 177Lu-lilotomab satetraxetan (RIVA [4]; 10 nM, time (day): 3)","growth inhibition by drug plus 177Lu-lilotomab satetraxetan (RIVA [4]; 10 nM, time (day): 4)","growth inhibition by drug plus 177Lu-lilotomab satetraxetan (RIVA [4]; 10 nM, time (day): 5)","growth inhibition by drug plus 177Lu-lilotomab satetraxetan (RIVA [4]; 10 nM, time (day): 6)","growth inhibition by drug plus 177Lu-lilotomab satetraxetan (RIVA [4]; 100 nM, time (day): 3)","growth inhibition by drug plus 177Lu-lilotomab satetraxetan (RIVA [4]; 100 nM, time (day): 4)","growth inhibition by drug plus 177Lu-lilotomab satetraxetan (RIVA [4]; 100 nM, time (day): 5)","growth inhibition by drug plus 177Lu-lilotomab satetraxetan (RIVA [4]; 100 nM, time (day): 6)"
CS(=O)(=O)CCNCc1ccc(-c2ccc3ncnc(Nc4ccc(OCc5cccc(F)c5)c(Cl)c4)c3c2)o1 [Lapatinib Ditosylate (Tykerb)],0.0817,0.081,0.00227,-0.0646,0.0164,0.0506,-0.0238,-0.169,-0.0232,0.00959,-0.0719,-0.295,-0.283,-0.179,-0.183,-0.291,0.108,0.154,0.199,0.225,0.0709,0.127,0.153,0.277,0.649,0.657,0.672,0.674,0.379,0.475,0.487,0.486
CO[C@@H](C(=O)N1Cc2[nH]nc(NC(=O)c3ccc(N4CCN(C)CC4)cc3)c2C1)c1ccccc1,0.0385,-0.0423,-0.0829,-0.0542,0.206,0.258,0.259,0.368,-0.0286,-0.0311,-0.0917,-0.234,0.138,0.0638,0.148,0.29,0.00406,0.0748,0.116,0.142,0.398,0.469,0.53,0.634,0.555,0.594,0.603,0.604,0.514,0.615,0.685,0.776
"Cn1cnc([N+](=O)[O-])c1Sc1ncnc2[nH]cnc12 [Azathioprine (Azasan, Imuran)]",0.0201,-0.00369,0.00367,0.0444,0.0785,0.0404,0.00445,0.131,-0.0287,-0.0923,-0.12,-0.24,-0.168,-0.224,-0.259,-0.337,0.00188,0.0643,0.101,0.167,0.0755,0.0766,0.124,0.326,0.505,0.533,0.565,0.573,0.444,0.518,0.521,0.529
Cc1ccnc(NS(=O)(=O)c2ccc(NC(=O)Nc3ccc(S(=O)(=O)Nc4nccc(C)n4)cc3)cc2)n1,0.175,0.112,-0.00245,-0.0763,0.114,0.089,-0.0667,-0.0262,0.0129,0.0204,-0.0366,-0.304,-0.284,-0.137,-0.166,-0.281,0.0395,0.0885,0.162,0.182,0.099,0.13,0.195,0.303,0.581,0.617,0.633,0.636,0.492,0.533,0.541,0.545
O=c1c(O)c(-c2ccc(O)c(O)c2)oc2cc(O)cc(O)c12 [Quercetin (Sophoretin)],0.129,0.074,-0.0824,-0.0972,0.0543,0.0523,0.0143,-0.101,-0.0527,-0.036,-0.117,-0.426,-0.494,-0.296,-0.357,-0.683,0.0451,0.0897,0.166,0.21,0.0503,0.0821,0.135,0.211,0.546,0.61,0.613,0.619,0.346,0.469,0.48,0.508
O=C(NOC[C@H](O)CO)c1ccc(F)c(F)c1Nc1ccc(I)cc1F,0.189,0.198,0.0482,0.0357,0.152,0.19,0.102,0.0951,0.198,0.141,0.026,-0.212,0.191,0.122,0.0195,-0.189,0.138,0.163,0.15,0.218,0.162,0.231,0.189,0.269,0.487,0.514,0.508,0.496,0.552,0.532,0.512,0.467
COc1cc(Nc2c(C#N)cnc3cc(OCCCN4CCN(C)CC4)c(OC)cc23)c(Cl)cc1Cl [Bosutinib (SKI-606)],0.086,0.0525,-0.0862,-0.0345,0.264,0.239,0.19,0.239,-0.0137,-0.0501,-0.131,-0.404,-0.377,-0.355,-0.406,-0.598,0.0416,0.085,0.124,0.135,0.333,0.281,0.33,0.431,0.588,0.626,0.647,0.638,0.263,0.36,0.378,0.403
Oc1ccc(Nc2nc(-c3ccc(Cl)cc3)cs2)cc1,0.0714,0.0415,-0.0308,-0.079,0.00763,0.0746,-0.00976,-0.13,-0.021,-0.0647,-0.176,-0.522,-0.28,-0.263,-0.403,-0.57,-0.0159,0.00418,0.0159,-0.00943,0.0757,0.243,0.237,0.277,0.383,0.501,0.516,0.539,0.158,0.298,0.304,0.293
CC(=O)O[C@]1(C(C)=O)CC[C@H]2[C@@H]3C[C@H](C)C4=CC(=O)CC[C@]4(C)[C@H]3CC[C@@]21C [Medroxyprogesterone acetate],0.141,0.111,0.0166,-0.207,0.107,0.162,0.15,0.056,-0.0698,-0.099,-0.346,-0.679,-0.507,-0.273,-0.35,-0.619,0.0781,0.0764,0.144,0.108,0.102,0.176,0.224,0.336,0.422,0.555,0.543,0.565,0.235,0.389,0.409,0.427
Cn1cncc1[C@@](N)(c1ccc(Cl)cc1)c1ccc2c(c1)c(-c1cccc(Cl)c1)cc(=O)n2C [Tipifarnib (Zarnestra)],0.0908,0.0396,0.00741,-0.0584,0.757,0.8,0.836,0.863,-0.055,-0.241,-0.428,-0.678,-0.0203,-0.124,-0.267,-0.517,0.0185,0.0674,0.106,0.1,0.777,0.805,0.847,0.882,0.37,0.421,0.452,0.489,0.482,0.521,0.511,0.536
CN(Cc1cnc2nc(N)nc(N)c2n1)c1ccc(C(=O)N[C@@H](CCC(=O)O)C(=O)O)cc1 [Abitrexate (Methotrexate)],-0.0461,-0.0435,-0.0522,-0.0907,0.866,0.93,0.956,0.968,-0.206,-0.255,-0.282,-0.39,-0.038,-0.184,-0.173,-0.287,-0.123,-0.083,-0.0233,0.0372,0.851,0.924,0.957,0.972,0.364,0.489,0.508,0.521,0.452,0.49,0.483,0.457
CCCCCCCCc1ccc(CCC(N)(CO)CO)cc1 [Fingolimod (FTY720)],0.0955,0.0585,0.0453,-0.1,0.0228,0.0231,0.00428,-0.0571,0.0298,0.0648,-0.0103,-0.296,-0.16,-0.13,-0.129,-0.231,0.0534,0.0695,0.13,0.219,-0.0305,0.0614,0.0905,0.203,0.437,0.577,0.586,0.614,0.364,0.447,0.474,0.484
CC/C(=C(\c1ccccc1)c1ccc(OCCN(C)C)cc1)c1ccccc1 [Tamoxifen Citrate (Nolvadex)],0.0699,0.0582,-0.0313,-0.0576,0.106,0.0715,-0.0226,0.0641,0.0612,0.0931,0.0782,-0.0872,0.551,0.381,0.352,0.322,0.0801,0.126,0.2,0.206,0.075,0.103,0.172,0.27,0.602,0.651,0.667,0.656,0.78,0.78,0.788,0.802
O=c1cc(-c2cccc3c2Sc2ccccc2S3)oc(N2CCOCC2)c1,-0.0795,-0.0657,-0.0216,0.0484,-0.0815,-0.0342,-0.0721,-0.125,-0.212,-0.223,-0.243,-0.318,-0.0838,-0.0652,-0.119,-0.19,-0.0246,-0.00365,0.0233,0.166,-0.108,-0.0389,-0.0219,0.0537,0.36,0.504,0.522,0.526,0.335,0.399,,
